# In PubChem BioAssay (NCATS):
# Inconclusive results are not listed. Active and inactive are the calls of the source. Calls follow the shape of the dose curve; as a rule, active = well fitted cell-killing curve with a large enough effect; inconclusive = small, poorly fitted or top-dose-only effect; inactive = flat fitted curve, though single readings scatter.
# Assay: qHTS of pediatric cancer cell lines to identify multiple opportunities for drug repurposing: Primary screen for DAOY cells (AID 1347090); also: nearly all actives have a fitted effect of over 55% in size
# Details: DAOY medulloblastoma viability, CellTiter-Glo luminescence, 48 h; series mostly up to 46 µM; activity change, negative = cytotoxic: at the top concentration
# Excerpt: Drug repurposing or repositioning has been offered as a strategy for drug development in oncology programs. This approach has special potential for childhood cancers and other rare or orphan diseases, where the expected return on new drug development has been a disincentive to pharmaceuticals.
# In this project we exploit the poly-pharmacology of drugs to discover new indications via phenotypic screening of a panel of 19 well-characterized cell lines derived from solid tumors seen in children and adolescents. The goal is to identify approved drugs with previously unrecognized anticancer properties that has the potential to reveal new mechanisms and biological processes involved in carcinogenesis or drug resistance. We employed a titration-based paradigm (quantitative high-throughput screening or qHTS), where all compounds were tested at multiple concentrations for their effect on cell viability. Concentration-response curves (CRCs) were derived directly from the primary screen, and both potency and efficacy values were used to identify compounds with robust bioactivity profiles. We screened the NIH Chemical Genomics Center (NCGC) Pharmaceutical Collection (NPC) and Mechanism Interrogation Plate (MIPE) small molecule collections of approved and investigational compounds against these cell lines; and measured metabolically active cells after 48 hours of compound treatment as a proxy for cell viability.
# Assay Submitter: Nathalia J. Martinez, National Center for Advancing Translational Sciences, National Institutes of Health, Rockville, MD, USA; email: natalia.martinez@nih.gov
# [1] Shen, M et al. Quantitative high-throughput phenotypic screening of pediatric cancer cell lines identifies multiple opportunities for drug repurposing. Oncotarget 2017 Dec 19;9(4):4758-4772. PMID 29435139.
# The cells were obtained from University of North Carolina (UNC), Pediatric Preclinical Testing Program (PPT), and Coriell Institute (CI).
# qHTS cell viability assay:
# Cells were assayed in growth media at a density of 500-1,000 cells/well. Five microliters of cells were dispensed into 1,536-well, white, solid-bottom, TC-treated plates (Greiner Bio One) using a multidrop dispenser and incubated at 37 degrees C, 5% CO2, under a humidified atmosphere for 5 hours. Twenty-three nanoliters of compounds and controls (neutral control DMSO or positive control bortezomib at final concentration of 2.3 µM) were subsequently transferred by Kalypsys pintool. For primary screens, the MIPE collection was tested at 11-point dilutions (final concentrations range from 0.78 nM to 46 µM) and the NPC collection at 8-point dilutions (final concentrations range from 0.59 nM to 46 µM). Compounds tested in follow-up screens were assayed at 11-point dilutions. Cells were incubated for 48 hours, followed by addition of 3 uL of CellTiter-Glo (Promega). After a 15 min incubation at room temperature, samples were analyzed for luminescence intensity using a ViewLux High-throughput CCD imager equipped with clear filters.
# Potency is read from the fitted curve at half-maximal effect.
Structure (SMILES),"activity change, negative = cytotoxic",Potency
Cc1ccccc1C(=O)N1CC/C(=N\OS(=O)(=O)O)c2ccc(Cl)cc21,1.24% (inactive),
CC(NN)c1ccccc1 (stereo not given),-6.07% [at 16.1 µM] (inactive),
NS(=O)(=O)c1ccc(N2CCCCS2(=O)=O)cc1,1.36% (inactive),
CCCCCCOC(=O)NC(=N)c1ccc(NCc2nc3cc(C(=O)N(CCC(=O)OCC)c4ccccn4)ccc3n2C)cc1,1.28% (inactive),
C#CC(C)(CC)OC(=O)c1ccccc1C(=O)O (stereo not given),-1.37% (inactive),
C[N+]1(CC2COC(c3ccccc3)(c3ccccc3)O2)CCCCC1 (stereo not given),-12.8% [at 16.1 µM] (inactive),
CC(NC(CCc1ccccc1)C(=O)O)C(=O)N1C(=O)N(C)CC1C(=O)O (stereo not given),9.68% (inactive),
CN(C)CCN(Cc1ccsc1)c1ccccn1,2.71% (inactive),
Oc1cccc2[nH]ccc12,0.507% (inactive),
CCS(=O)(=O)c1ccc(OC)c(C(=O)OC)c1,12.3% (inactive),
Cc1sccc1Br,-3.14% (inactive),
CCCCCOc1ccc(C2SC(=O)NC2=O)cc1OCC (stereo not given),-18.8% (inactive),
COC(=O)C1=C(C)NC(COC(N)=O)=C(C(=O)OC(C)C)C1c1cccc(Cl)c1Cl (stereo not given),-12% (inactive),
O=C(OCC(COC(=O)c1cccnc1)(COC(=O)c1cccnc1)COC(=O)c1cccnc1)c1cccnc1,-8.17% (inactive),
Cc1ccc(O)cc1,13.2% (inactive),
O=C(c1ccco1)N1CCNCC1,3.76% (inactive),
CCN(CC)CC(=O)Oc1ccc(NC(C)=O)cc1,12.5% (inactive),
COCCc1ccc(OCC2CO2)cc1 (stereo not given),-15.9% (inactive),
CCN(CC)CC(=O)OCC(=O)[C@@]1(O)CC[C@H]2[C@@H]3CCC4=CC(=O)CC[C@]4(C)[C@H]3[C@@H](O)C[C@@]21C,2.73% (inactive),
O=C1CC2(CCCC2)CC(=O)N1CCNCC1COc2ccccc2O1 (stereo not given),2.33% (inactive),

Structure (SMILES),"activity change, negative = cytotoxic",Potency
O=C(CCCCC(=O)Nc1c(I)cc(I)c(C(=O)O)c1I)Nc1c(I)cc(I)c(C(=O)O)c1I,14.3% (inactive),
OCCOCCN1CCN(C(c2ccccc2)c2ccc(Cl)cc2)CC1 (stereo not given),3.85% (inactive),
CC(=O)/C=C/C=C1/C2CCC(C2)C1(C)C (stereo not given),4.8% (inactive),
O=C(O)/C=C(\CC(=O)O)C(=O)O,8.48% (inactive),
CC(C)NCCCC1(C(N)=O)c2ccccc2-c2ccccc21,-4.9% (inactive),
CC(=O)N(CC(O)CO)c1c(I)c(C(=O)NCCO)c(I)c(C(=O)NCC(O)CO)c1I (stereo not given),5.59% (inactive),
CN(C)C(=O)CNC(=O)Cc1ccccc1,-12.8% (inactive),
CCOC(=O)O[C@]1(C(=O)OCCl)CC[C@H]2[C@@H]3CCC4=CC(=O)C=C[C@]4(C)[C@H]3[C@@H](O)C[C@@]21C,-2.7% (inactive),
CC(=O)O[C@@H]1CC2C3CCc4cc(OC(=O)c5ccccc5)ccc4C3CCC2(C)[C@H]1OC(C)=O (stereo not given in full),5.51% (inactive),
Fc1ccc(C(c2ccc(F)cc2)N2CCNCC2)cc1,9.67% (inactive),
COC(=O)C1=C(C)NC(C)=C(C(=O)OCCc2ccc(N3CCN(C(c4ccccc4)c4ccccc4)CC3)cc2)C1c1cccc([N+](=O)[O-])c1 (stereo not given),4.41% (inactive),
CCCCC(CC)CNC(=O)CC(C)OC(=O)CCC(=O)O (stereo not given),-6.67% (inactive),
COc1ccc2cc(C=O)ccc2c1,8.26% (inactive),
CC(=O)Oc1ccc(C2(c3ccc(OC(C)=O)cc3)Oc3ccccc3NC2=O)cc1,,13.3 µM (active)
Cc1nc(C2CCCCC2)c(-c2ccc(S(N)(=O)=O)c(F)c2)o1,-9.85% (inactive),
Cn1c(=O)c2c(ncn2CC(=O)O)n(C)c1=O,7.68% (inactive),
C[N+]1(C)CCC(OC(=O)C(O)(c2ccccc2)C2CCCC2)C1 (stereo not given),5.41% (inactive),
CN(C(=O)C(Cl)Cl)c1ccc(OC(=O)c2ccco2)cc1,-3.07% (inactive),
CC(C)C(=O)Nc1cccc(C(F)(F)F)c1,10.8% (inactive),
CCCCC(=O)OCC(=O)[C@H]1[C@H](C)C[C@H]2[C@@H]3C[C@H](F)C4=CC(=O)C=C[C@]4(C)[C@@]3(F)[C@@H](O)C[C@@]21C,0.121% (inactive),
